Source: the supplement of paper PMC6555819

What was measured:
Test in all cases: PBM binding z-score (relative to random genomic background probes); higher = stronger binding; sequences stand for … in GC…GCGATTGACAGCGTAGAATGAAGG
[1] = tested on: RARb homodimer (NR concentration 270 nM)
In short: (§1)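 Binding z-scores take random background probes as their reference. They come from custom Agilent 4×180K protein-binding microarrays incubated 1 h with ligand-free nuclear receptor dimers, with antibodies against each partner (one per run) detecting binding. Scanned fluorescence was regression-normalized.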

[2] = tested on: RARg:RXRa (NR concentration 270 nM, RXRa partner concentration 90 nM)
In short: as §1

[3] = tested on: RARg homodimer (NR concentration 270 nM)
In short: as §1

[4] = tested on: RXRa DBDmut IVT, anti-RXR (DBD mutation: RXRa K156A/R161A, NR concentration 90 nM)
In short: as §1

[5] = tested on: RXRa homodimer (NR concentration 180 nM)
In short: as §1

[6] = tested on: THRa:RXRa (NR concentration 90 nM, RXRa partner concentration 90 nM)
In short: as §1

[7] = tested on: THRa homodimer (NR concentration 90 nM)
In short: as §1

[8] = tested on: VDR homodimer (NR concentration 270 nM)
In short: as §1

Sequence	PBM binding z-score [1]	PBM binding z-score [2]	PBM binding z-score [3]	PBM binding z-score [4]	PBM binding z-score [5]	PBM binding z-score [6]	PBM binding z-score [7]	PBM binding z-score [8]
TCTGGCAGGCCAGAGGGTCACTCAAGAGGTACGG	2.63	2.81	1.94	-0.443	2.6	1.62	-0.676	0.353
AGAATGAGGTTATACGTAGATCAGGCAAGAAAGT	0.646	1.78	1.11	1.62	2.14	2.26	0.402	0.719
AGTCAAAGTTCAGGACGAGGTAACGTAGAGCACG	3.39	4.8	4.77	2.61	3.06	4.07	1.71	2.15
CCGACTGGGGCAAAGGTTATCATACTCAGTACGA	1.89	3	1.45	0.137	3.11	1.66	-0.0355	0.133
AGAATCAGGTTACCAAAGATCAGGGAAACGCTTG	0.374	0.744	0.974	0.0556	0.775	1.36	0.124	-0.469
CCGACTGGTGCAAAGGTTACCATACTCAGTACGA	2.08	2.07	1.32	0.63	2.93	1.45	0.0703	0.351
CGTCCAAAGTCAAGGTCAGTGAAAGAGACTCGAA	3.54	3	3.58	1.13	2.53	3.03	2.06	1.29
ATCGAAAGGTCGAAGCTGAGTATACCCACCCGAA	2.18	3.83	3.5	1.42	4.13	1.73	0.00439	0.746
GATACAGGGTCAGCTAGAGGCCAGCGTATGGAAA	3.69	6.91	5.12	0.996	4.79	3.11	0.434	0.825
TCATATAGGTAATACAGGTGAAATTCGGCATCTA	0.536	0.764	0.496	1.51	1.34	1.04	0.421	0.0975
TCGTGTAGGTTAGGGGCATTCAGAATGGCGTCGA	1.37	0.648	0.819	1.09	0.961	1.3	0.787	0.922
ACTAATAGTTGACTTAGGGCAACCGATACGACGC	0.958	0.412	0.996	0.674	0.408	1.6	0.383	0.15
GCTAGCAGGCCATTAGGGTCACTCAATGACGGGC	2.83	2.53	2.08	0.0923	2.42	3.37	2.03	1.91
ATCTCTAGGTAAAAGTTCGGTGAATCCCGAGGAT	0.446	0.536	0.526	0.2	0.463	0.583	0.177	0.68
TCTAGCAGGCCAGAGGGTCAGTCAAGAGGTACGG	2.16	1.59	1.82	-0.232	1.43	0.734	-0.934	-0.429
CAAACTAGCTCAAGAGGTCAAAGTCCGCTTCCCG	4.52	4.96	4.04	2.4	5.51	3.66	1.72	3.55
CCGACTGGGGCTTAAGGTTACCATAAGCCAGCCC	0.796	0.272	0.0964	-0.55	0.688	2.53	1.94	-0.232
CGTACAAGGTCAATGCTAGGTCAGTGAAAGCATT	5.18	7.9	7.1	3.82	6.04	4.45	3.05	3.22
CATACAGGGTCAGCTAGGCCAAAGTAGGGACGGC	3.27	4.71	5.14	1.49	4.24	3.16	0.87	2.11
AGAATGAGGTTATACGTAGATCAGGGAAGAAAGT	1.19	1.88	1.24	1.35	2.23	2.23	0.863	0.864
ACTATTAGTTGACTTACGGCAACCGATACGACGC	0.0214	0.528	0.668	0.643	0.39	0.386	-0.0482	-0.179
TGTAGTTGGTCACGGAGGTCACACACGACGGGTA	4.39	4.74	4.47	-0.214	4.76	3.6	2.44	2.45
CCTGCTAGGTCGATGGTCAGCTAAAGCAGCTCGC	0.8	0.222	0.416	0.224	-0.11	0.103	-0.265	-0.719
GCGACTGGGGCATCAGCAGGTTACCATGACTTAA	0.92	0.761	0.815	-0.0631	0.124	0.654	0.00537	-0.549
ACAGTCAGGTGAGTGAAGGTAACTCAGCTGGACG	-0.0774	0.2	0.617	-0.471	0.122	1.63	-0.205	-0.58
CCTACTGGGGCATCAGGTCATTGATATCAACGTT	2.89	2.6	2.39	0.331	1.87	3.19	2.71	2.06
CCTGCCAGGTCAATGGTCAGCTAAAGCAGCTCGC	3.05	3.74	4.06	1.44	2.57	3.19	1.4	0.0635
GCTAGTTGTTCAGTAAAAGGTCACACACCGGTCG	5.07	4.7	4.28	0.628	5.06	3.39	1.77	1.84
